# Reference: PubChem BioAssay (NCATS)
# For part of these data: Results with a measured potency or affinity are listed apart. Activity calls are given as the source filed them.
# Key:
# [1] = Ebola virus entry assay, green fluorescence channel
# [2] = Ebola virus entry assay, blue channel fluorescence
# [3] = Ebola virus entry assay, green fluorescence channel; remark: listed apart in the source
# [4] = Ebola virus entry assay, ratio channel readout
# [5] = Ebola virus entry assay, blue channel fluorescence; remark: listed apart in the source
# [6] = Ebola virus entry assay, green channel fluorescence
# [7] = Ebola virus entry assay, blue channel fluorescence; remark: listed apart in the source
# [8] = Ebola virus entry assay, reporter ratio channel; AC50: Channel type: primary unless noted; outcome: Channel type: primary unless noted
# [9] = Ebola virus entry assay, blue channel (ratio component)
# [10] = Ebola virus entry reporter assay, green channel fluorescence
# [11] = Ebola virus entry assay, ratio channel
# [12] = qHTS profiling of the MIPE4 collection as inhibitors of Plasmodium falciparum (3D7) proliferation (AID 743344);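 further: scaled between DMSO vehicle wells and 0.29 µM artemisinin as full inhibition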; conditions: P. falciparum 3D7 in erythrocytes, SYBR Green DNA fluorescence, 72 h; at 28.5 µM (top of the series) unless noted
# Procedure, shortened: (§1)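 Parasite DNA was quantified by SYBR Green I fluorescence (ex 485, em 535 nm) after overnight lysis in saponin/Triton buffer at room temperature. Cultures at 0.3% parasitemia and 2.5% hematocrit were first exposed to compound for 72 h at 37 C; signals were normalised to artemisinin (0.29 uM) and vehicle wells.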
# [13] = qHTS profiling of the MIPE4 collection as inhibitors of Plasmodium falciparum (DD2) proliferation (AID 743345); conditions: P. falciparum Dd2 in erythrocytes, SYBR Green DNA, 72 h; at 28.5 µM (top of the series) unless noted
# Procedure, shortened: as §1
# [14] = qHTS profiling of the MIPE4 collection as inhibitors of Plasmodium falciparum (DD2) proliferation (Rep 2) (AID 743346); conditions: P. falciparum Dd2 in erythrocytes, SYBR Green DNA, 72 h; at 28.5 µM (top of the series) unless noted
# Procedure, shortened: as §1
# [15] = qHTS profiling of the MIPE4 collection as inhibitors of Plasmodium falciparum (HB3) proliferation (AID 743347);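 further: plate controls were DMSO vehicle wells for no effect and artemisinin wells for full effect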; conditions: P. falciparum HB3 in erythrocytes, SYBR Green DNA, 72 h; at 28.5 µM (top of the series) unless noted
# Procedure, shortened: as §1
# Wherever efficacy is given: 0% is about no effect.
Compound,efficacy [1],outcome [2],outcome [3],outcome [4],outcome [5],outcome [6],outcome [7],outcome [8],outcome [9],outcome [10],outcome [11],AC50 [11],AC50 [8],"parasite growth, % of DMSO control [12]","parasite growth remaining, % of DMSO control (lower = more inhibition) [13]","parasite growth, % of control (lower = inhibition) [14]","growth, % of control [15]"
CC1(C)S[C@@H]2[C@H](NC(=O)C(C(=O)O)c3ccccc3)C(=O)N2[C@H]1C(=O)O (stereo partly specified),26% (inactive),inactive,inactive,inactive,inactive,inactive,inactive,inactive,inactive,,,,,,,,
Cc1cnc(C(=O)NCCc2ccc(S(=O)(=O)NC(=O)NC3CCCCC3)cc2)cn1,-14.5% (inactive),inactive,inactive,inactive,inactive,inactive,inactive,inactive,inactive,,,,,,,,
CC1=C(C(=O)O)N2C(=O)[C@@H](NC(=O)[C@H](N)c3ccccc3)[C@H]2SC1,11.4% (inactive),inactive,inactive,inactive,inactive,inactive,inactive,inactive,inactive,inactive,,,,,,,
Nc1cc(-c2ccncc2)c[nH]c1=O,26.8% (inactive),inactive,inactive,inactive,inactive,inactive,inactive,inactive,inactive,inactive,,,,,,,
CC(C)n1c(/C=C/[C@@H](O)C[C@@H](O)CC(=O)O)c(-c2ccc(F)cc2)c2ccccc21,14.5% (inactive),inactive,inactive,inactive,inactive,inactive,inactive,inactive,inactive,inactive,,,,,,,
O=C(C1CCCCC1)N1CC(=O)N2CCc3ccccc3C2C1 (stereo unspecified),43.7% (inactive),inactive,inactive,inactive,inactive,inactive,inactive,inactive,inactive,inactive,,,,,,,
COc1ccccc1Oc1c(NS(=O)(=O)c2ccc(C(C)(C)C)cc2)nc(-c2ncccn2)nc1OCCO,-15.4% (inactive),inactive,inactive,inactive,inactive,inactive,inactive,inactive,inactive,,,,,,,,
CC1OC(C)OC(C)O1 (stereo unspecified),12.6% (inactive),inactive,inactive,inactive,inactive,inactive,inactive,inactive,inactive,inactive,,,,,,,
Cc1nc2n(c(=O)c1CCN1CCC(c3noc4cc(F)ccc34)CC1)CCC[C@H]2O,18.4% (inactive),inactive,inactive,inactive,inactive,inactive,inactive,inactive,inactive,,,,,,,,
Cc1cccc(C)c1OCC(C)N (stereo unspecified),-20.8% (inactive),inactive,inactive,inactive,,inactive,,inactive,inactive,,inactive,,,,,,
CC(c1cc2ccccc2s1)N(O)C(N)=O (stereo unspecified),-17.4% (inactive),inactive,inactive,inactive,,inactive,inactive,inactive,inactive,inactive,inactive,,,,,,
CCOC(=O)N1CCC(=C2c3ccc(Cl)cc3CCc3cccnc32)CC1,62.3% (inactive),inactive,inactive,inactive,,,,,,,,6.31 µM (active),6.31 µM (active),,,,
CC(=O)O[C@]1(C(C)=O)CC[C@H]2[C@@H]3C=C(Cl)C4=CC(=O)[C@@H]5C[C@@H]5[C@]4(C)[C@H]3CC[C@@]21C,67.4% (inactive),inactive,inactive,inactive,,,,,inactive,,,3.55 µM (active),3.55 µM (active),,,,
CN(C)[C@@H]1C(=O)C(C(N)=O)=C(O)[C@@]2(O)C(=O)C3=C(O)c4c(O)cccc4[C@@](C)(O)[C@H]3C[C@@H]12,106% (inactive),inactive,inactive,inactive,,,inactive,,,,inactive,,31.6 µM (active),28.7%,39.9%,30.2%,32.8%
CC(C)C1CCC(C(=O)N[C@H](Cc2ccccc2)C(=O)O)CC1 (stereo partly specified),-31.7% (inactive),inactive,inactive,inactive,,inactive,inactive,inactive,inactive,,inactive,,,,,,
Nc1nc2c(ncn2COCCO)c(=O)[nH]1,-5.83% (inactive),inactive,inactive,inactive,,inactive,inactive,inactive,inactive,,inactive,,,,,,
O=C1OCCN1/N=C/c1ccc([N+](=O)[O-])o1,18% (inactive),inactive,inactive,inactive,,inactive,inactive,inactive,inactive,inactive,inactive,,,,,,
CN(C)CCc1c[nH]c2ccc(C[C@H]3COC(=O)N3)cc12,-13.2% (inactive),inactive,inactive,inactive,,inactive,inactive,inactive,inactive,,,,,,,,
Nc1ccn([C@@H]2O[C@H](CO)[C@@H](O)C2(F)F)c(=O)n1,-29.1% (inactive),inactive,inactive,inactive,,inactive,inactive,inactive,inactive,,inactive,,,,,,
Cc1c(OCC(F)(F)F)ccnc1CS(=O)c1nc2ccccc2[nH]1 (stereo unspecified),18.5% (inactive),inactive,inactive,inactive,inactive,inactive,inactive,inactive,inactive,inactive,,,,56.6%,83.1%,42.1%,50.8%
Cc1ccccc1N1C(=O)c2cc(S(N)(=O)=O)c(Cl)cc2NC1C (stereo unspecified),25.2% (inactive),inactive,inactive,inactive,,inactive,inactive,inactive,inactive,,inactive,,,,,,
CNS(=O)(=O)Cc1ccc2[nH]cc(CCN(C)C)c2c1,17.1% (inactive),inactive,inactive,inactive,,inactive,inactive,inactive,inactive,inactive,inactive,,,,,,
C=C1CC[C@@]2(O)[C@H]3Cc4ccc(O)c5c4[C@@]2(CCN3CC2CC2)[C@H]1O5,46.6% (inactive),inactive,inactive,inactive,,inactive,inactive,inactive,inactive,inactive,inactive,,,,,,
